Assay results as given in PubChem BioAssay (EPA / NIEHS).
Where “and” joins values, the source holds several entries; their conditions need not be identical. Equal entries are not always repeated. Inconclusive results are not listed. Some structures have more than one record in an assay (separate samples or runs), and their calls can disagree. Calls of active or inactive are those of the source. The calls were made as follows: active = hit-call score of the fitted dose curve at least 0.9, where 1 is the maximum; inconclusive = response in the unintended direction; inactive = score below 0.9.

What follows are compounds tested against Nuclear receptor subfamily 4 group A member 2 (Homo sapiens) (UniProt P43354) (assay: ATG_NURR1_TRANS: Attagene TRANS-FACTORIAL HepG2 Assay for human Nuclear Receptor Related Protein 1 (NURR1) (AID 2282985)). Settings: HepG2 Attagene TRANS reporter, mRNA readout.
Sequence of Nuclear receptor subfamily 4 group A member 2 (Homo sapiens) (P43354 whole entry, looked up): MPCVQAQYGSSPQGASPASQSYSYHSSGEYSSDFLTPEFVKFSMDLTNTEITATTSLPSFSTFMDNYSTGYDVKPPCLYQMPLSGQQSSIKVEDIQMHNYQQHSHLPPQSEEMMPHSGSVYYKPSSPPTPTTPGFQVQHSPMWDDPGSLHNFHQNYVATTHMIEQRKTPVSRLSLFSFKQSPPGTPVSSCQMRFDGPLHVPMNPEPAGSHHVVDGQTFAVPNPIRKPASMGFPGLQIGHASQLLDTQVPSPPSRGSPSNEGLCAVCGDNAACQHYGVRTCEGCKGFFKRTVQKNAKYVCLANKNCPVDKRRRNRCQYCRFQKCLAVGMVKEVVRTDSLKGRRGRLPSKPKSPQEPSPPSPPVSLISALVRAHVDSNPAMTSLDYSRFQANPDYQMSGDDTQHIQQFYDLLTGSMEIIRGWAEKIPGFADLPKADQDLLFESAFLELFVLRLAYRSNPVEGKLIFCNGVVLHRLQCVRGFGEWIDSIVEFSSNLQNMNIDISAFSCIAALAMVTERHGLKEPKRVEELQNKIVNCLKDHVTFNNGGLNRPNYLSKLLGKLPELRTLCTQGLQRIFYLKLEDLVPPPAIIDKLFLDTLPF
Method: ATG_TRANS is a cell-based, multiplexed-readout assay that uses HepG2, a human liver cell line, with measurements taken at 24 hours after chemical dosing in a 24-well plate.ATG_NURR1_TRANS is one of 30 assay component(s) measured or calculated from the ATG_TRANS assay. It is designed to make measurements of mRNA induction, a form of inducible reporter, as detected with fluorescence intensity signals by Reverse transcription polymerase chain reaction (RT-PCR) and Capillary electrophoresis technology.Data from the assay component ATG_NURR1_TRANS was analyzed into 1 assay endpoint. This assay endpoint, ATG_NURR1_TRANS, was analyzed in the positive analysis fitting direction relative to DMSO as the negative control and baseline of activity. Using a type of inducible reporter, measures of mRNA for gain-of-signal activity can be used to understand the reporter gene at the transcription factor-level as they relate to the gene NR4A2. Furthermore, this assay endpoint can be referred to as a primary readout, because this assay has produced multiple assay endpoints where this one serves a reporter gene function. To generalize the intended target to other relatable targets, this assay endpoint is annotated to the nuclear receptor intended target family, where the subfamily is orphan.
Human liver HepG2 cells are transiently transfected with multiple reporter transcription units (MRTUs) in 6-well plates using FuGene 6 reagent (Roche; 3 ml FuGene/1 mg DNA). The MRTU constructs are regulated by a cis-regulating element (promoter). […] A major difference between the CIS and TRANS system is that in CIS activities of endogenous TFs are measured, whereas the TRANS assay evaluates changes in activities of exogenous, chimeric NR-Gal4 proteins. […] At the end of 24 hour incubation, total RNA was isolated using TriZol reagent (Invitrogen). The isolated RNA is then reverse-transcribed using oligo(dT) primer and Mo-MLV reverse transcriptase (Invitrogen) with DNAse I (Ambion) treatment for 30 min. The one-tenth of the produced cDNA was amplified by PCR using Taq DNA polymerase (Invitrogen) and two reporter sequence-specific primers. The PCR products were fluorescently labeled by primer extension with 6-arboxyfluorescein (6-FAM) 5'-labeled reporter sequence-specific primer (2 min at 95 C, 20 s at 68 C and 10 min at 72 C) and these products were digested with 5U of HpaI (New England Biolabs) for 2h at 37 C. The fragments were purified using Qiaquick PCR columns (Qiagen), analyzed on an ABI 3130xL genetic analyzer (Applied Biosystems) with peak positions identified by using a set of X-rhodamine (ROX)-labeled MapMarker1000 molecular weight standards (BioVentures). The raw capillary electrophoresis data was processed using Attagraph software (Attagene).

Compound | AC50 | outcome
CCCCCCOC(=O)c1ccc(O)cc1 | 51.4 µM (active) | 
FC(F)(F)N1C(F)(F)C(F)(F)OC(F)(F)C1(F)F |  | inactive
CCC(=O)C=Cc1ccc(OC)cc1 |  | inactive
OCC(CO)(CBr)CBr |  | inactive
Cc1ccc(N=Nc2c(O)ccc3ccccc23)c(C)c1 |  | inactive
Clc1ccc(Nc2nnc(Cc3ccncc3)c3ccccc23)cc1 | 42 µM (active) | 
C=CCOCC(CO)(CO)CO |  | inactive
Cc1ccc(S(=O)(=O)O)cc1 |  | inactive
O=C(NO)c1ccccc1 | 57.6 µM (active) and 40.3 µM (active) and 58 µM (active) | inactive
CC(C)[C@@H]1CC[C@@H](C)C[C@H]1O |  | inactive
CCCCCCCCCCCC[N+](C)(C)CCCCCCCCCCCC |  | inactive
O=C1c2ccccc2C(=O)c2c(O)c(O)cc(O)c21 | 47 µM (active) | 
COc1ccccc1NC(=O)c1cc2ccccc2cc1O |  | inactive
O=C(O)CN(CCCN(CC(=O)O)CC(=O)O)CC(=O)O |  | inactive
O=S(=O)(c1ccc(OCc2ccccc2)cc1)c1ccccc1O | 49.9 µM (active) | 
CCC1CO1 (stereo not given) |  | inactive
CCOC=C(C(=O)OCC)C(=O)OCC |  | inactive
c1cc2cccc3c4cccc5cccc(c(c1)c23)c54 |  | inactive
CC(C)(C)C1CCCCC1O (stereo not given) |  | inactive

Compound | AC50 | outcome
CC(C)(C)c1ccc(CCC=O)cc1 |  | inactive
Cc1cc(=O)oc2cc(O)ccc12 |  | inactive
Brc1ccc(Oc2ccc(Br)cc2Br)cc1 |  | inactive
O=C(Nc1ccc(Cl)c(Cl)c1)c1cc(Cl)cc(Cl)c1O |  | inactive
FC(F)(F)C(F)(F)C(F)(F)Br |  | inactive
O=C1OC2(c3ccccc31)c1cc(I)c(O)c(I)c1Oc1c2cc(I)c(O)c1I | 25.4 µM (active) | inactive
CCCCCCCCCCCCCCC |  | inactive
CCCCCCCC(OC)OC |  | inactive
O=C1Cc2ccccc2N1c1c(Cl)cccc1Cl |  | inactive
C[C@]12CC[C@@H]3c4ccc(O)cc4CC[C@H]3[C@@H]1C[C@@H](O)[C@@H]2O |  | inactive
Cc1ccc(C(=O)c2ccccc2)cc1 |  | inactive
CCCCCCCCCCCCCCCCCC[N+](C)(C)Cc1ccccc1 |  | inactive
CC1=CC(=O)c2ccccc2C1=O |  | inactive
CCOC(=O)CN[C@@H](C(=O)N1CC[C@H]1C(=O)NCc1ccc(/C(N)=N/O)cc1)C1CCCCC1 | 3.99 µM (active) | 
CCCCC(CC)C(=O)OCCOCCOCCOCCOC(=O)C(CC)CCCC (stereo not given) |  | inactive
O=CC(F)(F)C(F)(F)C(F)(F)C(F)F |  | inactive
CCC(=O)O |  | inactive
C=COC(=O)C(C)(C)CCCCCC |  | inactive
COC1=CC(=O)C[C@@H](C)[C@]12Oc1c(Cl)c(OC)cc(OC)c1C2=O |  | inactive
